Records with an inconclusive call do not appear. Active and inactive are the calls of the source. Rule for the calls: active = hit-call score of the fitted dose curve at least 0.9, where 1 is the maximum; inconclusive = response in the unintended direction; inactive = score below 0.9.

The text below walks through data of PubChem BioAssay (EPA / NIEHS).

The nature of this assay: ACEA_ER_80hr: ACEA Biosciences xCELLigence Real-Time Cell Analysis on Estrogen Receptor Agonism for Proliferation (AID 2282667). To be noted: T47D proliferation, impedance (xCELLigence), 80 h. In short, it runs like this: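 Cell-growth kinetics were measured by impedance in T47D cells treated continuously with compound (top 100 uM final, 1:4 steps, 8 points). Activity at 80 h was scored as signal gain over the DMSO baseline.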
On to `c1ccc(N=NNc2ccccc2)cc1`, for which the outcome was inactive.

With `COc1ccc(OC)c(C=O)c1`, the outcome was inactive.

With `Oc1ccc(-c2ccccc2)cc1`, the AC50 (usually the concentration at which the activity in the assay is half-maximal) is 10.5 µM (active).

As to `CC(C)OC(=O)Nc1ccccc1`, the compound was classed as inactive.

With `Nc1cccc2ccccc12`, the outcome was inactive.

Turning to `CC1CN1P(=O)(N1CC1C)N1CC1C` (stereo not drawn), the compound was called inactive.

Take `C[C@]12CC[C@H](O)CC1=CC[C@@H]1[C@@H]2CC[C@]2(C)C(=O)CC[C@@H]12`: the AC50 is 0.983 µM (active).

For `C=CC#N`, the result was inactive.

On to `C1CCC(NC2CCCCC2)CC1`, for which the call was inactive.

Take `CC(=[OH+])/C=C(/C)[O-].CC(=[OH+])/C=C(/C)[O-].CC(=[OH+])/C=C(/C)[O-].[Fe]`: the compound was classed as inactive.

`O=[N+]([O-])c1c(Cl)c(Cl)cc(Cl)c1Cl`: the compound was called inactive.

Take `CCOC(=O)/C=C(C)/C=C/C[C@@H](C)CCCC(C)C`: the call was inactive.

For `Cc1ccccc1C(=O)Nc1cccc(OC(C)C)c1`, the outcome was inactive.

For `COC(=O)Cc1ccccc1`, the outcome was inactive.

Turning to `ClCc1cccnc1`, the result was inactive.

As for `COP(=O)(OC)O/C(=C\Cl)c1cc(Cl)c(Cl)cc1Cl`, the outcome was inactive.

On to `O=C(O)Cc1ccccc1`, for which the result was inactive.

On to `CNC(=O)O/N=C/C(C)(C)S(C)=O` (stereo not drawn), for which the outcome was inactive.

Consider `ClC1=C(Cl)[C@]2(Cl)[C@H]3[C@H]([C@H]4C=C[C@H]3C4)[C@@]1(Cl)C2(Cl)Cl`, for which the call was inactive.

`Nc1ccc(Cl)cc1C(=O)c1ccccc1`: the result was inactive.

As to `C[C@H]1O[C@@H](O[C@H]2[C@@H](O)C[C@H](O[C@H]3[C@@H](O)C[C@H](O[C@H]4CC[C@@]5(C)[C@H](CC[C@@H]6[C@@H]5CC[C@]5(C)[C@@H](C7=CC(=O)OC7)CC[C@]65O)C4)O[C@@H]3C)O[C@@H]2C)C[C@H](O)[C@@H]1O`, the call was inactive.

Regarding `CCC(C)c1cccc(C(C)CC)c1O` (stereo not drawn), the call was inactive.

On to `CCOC(=O)Nc1cccc(OC(=O)Nc2ccccc2)c1`, for which the result was inactive.

For the compound `CC(C)c1ccc(CO)cc1`, the result was inactive.

`OCC(O)CCl` (stereo not drawn): the compound was called inactive.

In the case of `CC1CCCCC1NC(=O)Nc1ccccc1` (stereo not drawn), the call was inactive.

In the case of `O=C(O)CCC(F)(C(F)(F)F)C(F)(F)F`, the compound was classed as inactive.

Take `Cc1cc(=O)[nH]o1`: the compound was called inactive.

Turning to `CN(C)P(=O)(N(C)C)N(C)C`, the compound was classed as inactive.

On to `CC(C#N)CCC#N` (stereo not drawn), for which the call was inactive.

On to `Cc1cc(Cl)ccc1O[C@H](C)C(=O)O`, for which the call was inactive.

Take `C[C@@H](Oc1ccc(Cl)cc1Cl)C(=O)O`: the result was inactive.

As to `C(=NC1CCCCC1)=NC1CCCCC1`, the compound was called inactive.
